Compound activity deposited in PubChem by several laboratories.
The list is not random: actives were taken first. Their share in the collection is about 3.7%.
tim23-1 inh = growth inhibitors of tim23-1 mutant yeast, primary screen, luminescence, uHTS. S. cerevisiae tim23-1 growth, BacTiter-Glo luminescence, 24 h. AID 463212, 2010. actives 1.3% (n = 330,000). inhibition, % at 20 µM;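 active = growth inhibition of the mutant yeast at or above 50%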;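 note: temperature-sensitive mutant grown at 25 °C; plate controls were DMSO-treated mutant yeast for no effect and medium wells lacking yeast for full effect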
tim10-1 inh = growth inhibitors of tim10-1 mutant yeast, primary screen, luminescence, uHTS. AID 463190, 2010. actives 2.2% (n = 330,000). S. cerevisiae tim10-1 ts strain growth, BacTiter-Glo, 24 h. inhibition, % at 20 µM;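 active = inhibition of at least 40%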;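 note: mutant grown at 25 °C; 0% = DMSO wells with yeast and 100% = wells holding no yeast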
PfHsp90 set2 = growth inhibition of PfHsp90-expressing yeast, primary screen, antimalarial PfHsp90 inhibitor project, S. cerevisiae, BacTiter-Glo luminescence, single point, set 2. BacTiter-Glo ATP, 48 h; yeast lacking PDR1 and PDR3 efflux regulators. inhibition, % at 9.4 µM. actives 0.32% (n = 310,000). AID 504621, 2011;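 active = every replicate shows inhibition above about 80%, whatever the replicate mean, limit read from the data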;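 note: 0% = DMSO neutral controls and 100% = 20 µM radicicol positive controls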
TIM10 inh = growth inhibitors of isogenic TIM10 control yeast, primary screen, counter-screen for tim10-1 yeast inhibitor project, luminescence, uHTS. S. cerevisiae TIM10 strain growth, BacTiter-Glo luminescence, 24 h. inhibition, % at 10 µM. actives 1.4% (n = 330,000). AID 463195, 2010;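 active = inhibition of 40% or more at the single tested concentration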;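 note: wild-type TIM10 isogenic control strain grown at permissive 25 °C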
NALP3 yeast inh = NALP3 inflammasome inhibitors in reconstituted yeast, primary screen, luminescence, uHTS; actives 0.39% (n = 330,000); AID 2825, 2010; Yeast reconstituted NLRP3/ASC/caspase-1, beta-gal luminescence, 24 h; inhibition, % at 10 µM;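 active = inhibition of 50% or more; inactive = inhibition below 50%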;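 note: plate controls were induced DMSO wells for no effect and uninduced yeast grown without galactose for full effect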
tim23-1 conf = tim23-1 mutant yeast growth inhibitors, confirmation, luminescence, single concentration; shares compounds with tim23-1 inh; actives 83% (n = 4,400); inhibition, % at 20 µM; S. cerevisiae tim23-1 growth, BacTiter-Glo luminescence, 24 h;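 active = inhibition above about 39% in either of two replicate wells at 20 µM, limit read from the data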;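 note: temperature-sensitive tim23-1 mutant grown at 25 °C; 0% = DMSO wells with yeast and 100% = medium wells without yeast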
The depositor's hits bear a star; . = no result shown.

SMILES | tim23-1 inh | tim10-1 inh | PfHsp90 set2 | TIM10 inh | NALP3 yeast inh | tim23-1 conf
Cc1nc2ncnn2c(C)c1Cc1cccc(C(F)(F)F)c1 | 9 | 14 | 5 | -2 | 3 | .
CN1C(=O)/C(=C2\SC(N)=NC2=O)c2ccccc21 | -14 | 14 | -10 | -13 | 15 | .
O=[N+]([O-])c1ccc2c(c1N1CCCCC1)=NC1(CCCCC1)[N+]=2[O-] | 54* | 35 | -7 | 27 | 17 | 42*
COc1cc(C=O)c(Br)cc1OCc1ccc(C)cc1 | 65* | 13 | -111 | 39 | -25 | 57*
Cc1nc2c(n1C1CCCCC1)C(=O)c1ccccc1C2=O | 51* | 34 | -58 | 25 | -22 | 40*
Cc1csc(=Nc2ccccc2)n1Cc1ccco1 | 9 | 16 | -8 | 3 | -5 | .
COc1ccc(/C=N/NC(=O)NC23CC4CC(CC(C4)C2)C3)c(OC)c1 | 55* | 37 | 4 | 13 | -3 | 45*
CN1C(=O)/C(=C2\SC(N3CCCCCC3)=NC2=O)c2ccccc21 | 55* | 32 | -10 | 33 | 6 | 44*
CCn1c(SCC(=O)Nc2nc3ccc(C)cc3s2)nc2c(c1=O)SC(C)C2 (stereo not drawn) | 52* | 33 | -49 | -4 | 12 | 47*
Cc1ccc(S(=O)(=O)n2ccc(OC(=O)c3cccs3)n2)cc1 | 58* | 39 | 8 | 32 | 12 | 57*
COc1ccc(CS(=O)(=O)c2ncn[nH]2)cc1 | 0 | -3 | 17 | 4 | 10 | .
COc1ccc2c(c1)C(=O)N(c1ccc(C)cc1C)C(=O)C2(C)C | 55* | 33 | -10 | 36 | 34 | 57*
Cc1nnc(SCC(=O)Nc2nsc(-c3ccc(C(C)(C)C)cc3)n2)s1 | 51* | 39 | . | 18 | 7 | 41*
CN(C)c1ccc(P(=O)(OCc2ccccc2)C(O)c2ccc(Br)cc2)cc1 (stereo not drawn) | 16 | 25 | -7 | 28 | 11 | .
Cc1cc2cc(CNC(=O)c3ccc(C)c([N+](=O)[O-])c3)ccc2[nH]1 | 62* | 38 | 162* | 8 | 47 | 56*
C#CCOCCOCCOCCNc1nc(N2CCN(C(=O)CCCCCCCCCCNC(=O)[C@H](CO)n3cc(CCCCCN)nn3)CC2)nc(N2CCN(C(=O)CCCCCCCCCCNC(=O)[C@H](CCCN=C(N)N)n3cc(C[C@@H](C)CC)nn3)CC2)n1 | 52* | 34 | . | 20 | 15 | 49*
Cc1cccc(NC(=O)c2ccco2)c1C | -3 | -22 | 3 | -9 | -12 | .
CCCC[C@H]1COCCS(=O)(=O)N1Cc1cccc([N+](=O)[O-])c1 | -11 | 30 | 17 | -3 | 14 | .
CC(C)=CCC/C(C)=C/CNC(=O)C[C@H]1C[C@H](C(=O)N(C(C)C)C(C)C)[C@@]2(C)c3[nH]c4cc(-c5ccco5)ccc4c3CCN2C1=O | 36 | 14 | -2 | 11 | . | .
CCCN(CCC)c1nc(NC2CCN(C(=O)OCC)CC2)nc(OC)n1 | 32 | 26 | -6 | 12 | 13 | .
COc1ccc(NC(=O)CSc2nc(N)cc(N)n2)cc1S(=O)(=O)N1CCCCC1 | -2 | -7 | . | 10 | 19 | .
CC/C(C)=N\Nc1nc(-c2cc3cc(OC)ccc3oc2=O)cs1 | 2 | -19 | 11 | 19 | 23 | .
O=C(Nc1cccnc1)OC1CCCC1 | 16 | 19 | . | 19 | -11 | .
O=C(c1cc(-c2ccccc2Cl)nc2ccccc12)N1CCN(c2ccccn2)CC1 | 54* | 18 | . | 24 | 5 | 44*
CC(=O)c1cccc(NS(=O)(=O)c2ccc(-c3cnc(C4CC4)o3)cc2)c1 | 27 | 32 | -22 | -11 | -1 | .
SMILES | tim23-1 inh | tim10-1 inh | PfHsp90 set2 | TIM10 inh | NALP3 yeast inh | tim23-1 conf
CC1CCN(C(c2ccc(N(C)C)cc2)c2nnnn2Cc2ccc(F)cc2)CC1 (stereo not drawn) | 41 | 39 | 12 | 27 | 28 | .
O=C(Nc1cn(-c2ccccc2)nc1-c1cccs1)c1ccco1 | 58* | 34 | -10 | 5 | 1 | 47*
Cc1cc(-c2nnc(SCC(=O)Nc3nccs3)o2)no1 | -20 | -6 | 13 | -19 | 4 | .
C=CCN=c1scc(-c2ccco2)n1/N=C/c1ccc(O)c(O)c1O | 64* | -10 | 15 | -6 | 15 | 62*
CC1=NN(C(N)=S)C(=O)C1N=Nc1ccc(C)cc1C (stereo not drawn) | -8 | 4 | . | 9 | 34 | .
Cc1cccc(/C=N/NC(=O)c2c(-c3ccccc3)noc2C)c1O | 53* | 24 | -21 | 33 | 13 | 51*
COc1ccc(CN2C(=O)C(C)Nc3ncnc(N4CCOCC4)c32)cc1 (stereo not drawn) | 16 | 7 | -12 | 0 | 6 | .
O=C1NC(=S)SC1=C1CCCCCC1 | 50* | 24 | -20 | 3 | 28 | 69*
CCOP(=O)(OCC)C(Nc1ccccc1)c1cc(OC)ccc1OC (stereo not drawn) | 52* | 17 | -2 | 17 | -3 | 26
O=C(N/N=C\c1ccc(-c2ccccc2[N+](=O)[O-])o1)C1COc2ccccc2O1 (stereo not drawn) | 76* | 37 | 4 | 26 | 11 | 53*
Nc1nc(-c2ccc(-c3ccccc3)cc2)cs1 | 54* | 27 | -92 | 0 | 29 | 69*
CCCn1c(/N=C/c2c[nH]c3ccccc23)nc2ccccc21 | 37 | 26 | 11 | 2 | 14 | .
CCc1ccc(CN2CCC(n3nccc3NC(=O)C3CCCC3)CC2)cc1 | 1 | 14 | 5 | 10 | 16 | .
COc1ccc(-n2c(CCc3ccccc3)nnc2SCC(=O)NCc2ccccc2)cc1 | 5 | 30 | -11 | 20 | 3 | .
C/C(=N\NC(=S)NC(C)C)c1ccc(Cl)c([N+](=O)[O-])c1 | 16 | 3 | -17 | -8 | 4 | .
CC(C)n1cc(NC(=O)c2cc(-c3ccccc3)on2)cn1 | 55* | 21 | -5 | 26 | 19 | 54*
C[C@H](NC(=O)c1nc[nH]c1C(=O)N1CCc2ccccc2C1)C(=O)OCc1ccccc1 | 13 | 25 | -1 | 17 | 8 | .
CSc1ccc(/C=N/NC(=O)CN2CCN(Cc3ccccc3)CC2)cc1 | 17 | 0 | -13 | 8 | 10 | .
CCCn1c(-c2cccs2)nc2nc3ccccc3nc21 | 54* | 39 | -28 | 28 | 4 | 40*
O=C(NC1CCCC1)c1c(O)nc2sccn2c1=O | 56* | 6 | . | -21 | 28 | 27
CC(C)c1nc(SCc2ccccn2)c2c(=O)n(C)c(=O)n(C)c2n1 | 50* | 15 | -14 | 8 | 26 | 48*
COc1ccc(OCC(=O)Nc2ccc3c(c2)CCC3)cc1 | 66* | 6 | -6 | 10 | 47 | 58*
COc1ccc(N=c2cc(-c3ccc(OC)cc3)oc3ccccc23)cc1 | 51* | 27 | -25 | 30 | 27 | 39*
Oc1ccc(-c2csc(-c3ccccc3)n2)cc1O | 58* | 7 | -7 | -39 | 39 | -10
